{
  "source": "PubChem BioAssay (NCATS)",
  "key": {"[1]": {"target": "Cytochrome P450 3A4 (Homo sapiens) (UniProt P08684)", "sequence (P08684 whole entry, looked up)": "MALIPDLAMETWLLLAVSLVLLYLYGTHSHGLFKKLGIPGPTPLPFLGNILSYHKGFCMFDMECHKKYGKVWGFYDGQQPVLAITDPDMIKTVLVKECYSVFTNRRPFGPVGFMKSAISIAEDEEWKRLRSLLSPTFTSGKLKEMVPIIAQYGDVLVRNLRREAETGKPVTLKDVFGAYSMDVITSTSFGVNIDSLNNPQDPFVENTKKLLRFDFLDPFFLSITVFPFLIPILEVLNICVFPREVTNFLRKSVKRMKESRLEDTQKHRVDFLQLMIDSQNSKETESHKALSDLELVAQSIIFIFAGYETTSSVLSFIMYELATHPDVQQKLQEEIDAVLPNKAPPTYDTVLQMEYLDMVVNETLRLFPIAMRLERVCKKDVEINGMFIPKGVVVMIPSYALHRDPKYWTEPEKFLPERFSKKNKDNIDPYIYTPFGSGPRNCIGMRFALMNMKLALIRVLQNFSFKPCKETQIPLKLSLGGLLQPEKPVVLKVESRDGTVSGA", "experiment": "qHTS Assay for Inhibitors and Substrates of Cytochrome P450 3A4 (AID 884; active means well fitted curve in the direction sought with a large enough effect; an effect the other way counts as inactive or inconclusive; further: nearly all actives have a fitted effect of over 50% in size)", "in_short": "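Luminescent readout of luciferin produced by CYP3A4 (20 nM) dealkylation of Luciferin-PPXE, 25 uM (its KM). NADPH-driven reaction ran 60 min at RT after 10 min compound preincubation; data scaled to 57 uM ketoconazole as 100% inhibition.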"}, "[2]": {"experiment": "Confirmation and Secondary Assay for Modulators of Hemoglobin Beta Chain Splicing at IVS2 654 locus (AID 910; active means well fitted curve in the direction sought with a large enough effect; an effect the other way counts as inactive or inconclusive)", "in_short": "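HeLa cells stably expressing EGFP interrupted by β-globin IVS2-654 intron, seeded overnight in Opti-MEM/2% FCS, then treated 2 days at 37 °C. Restored splicing read as total peak GFP intensity per well by laser scanning cytometry (488 nm excitation, 500–520 nm emission); 500 nM antisense PNA as control.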"}, "[3]": {"experiment": "Confirmation and Secondary Assay for Modulators of Hemoglobin Beta Chain Splicing at IVS2 705 locus (AID 930; active means well fitted curve in the direction sought with a large enough effect; an effect the other way counts as inactive or inconclusive)", "in_short": "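Restored EGFP fluorescence after 2-day compound exposure reports splicing correction in IVS2-705 EGFP reporter HeLa cells; positive control was 500 nM splice-blocking PNA oligo. Signal measured as well total peak GFP intensity (488 nm excitation).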"}, "[4]": {"target": "Cytochrome P450 2D6 (Homo sapiens) (UniProt P10635)", "sequence (P10635 whole entry, looked up)": "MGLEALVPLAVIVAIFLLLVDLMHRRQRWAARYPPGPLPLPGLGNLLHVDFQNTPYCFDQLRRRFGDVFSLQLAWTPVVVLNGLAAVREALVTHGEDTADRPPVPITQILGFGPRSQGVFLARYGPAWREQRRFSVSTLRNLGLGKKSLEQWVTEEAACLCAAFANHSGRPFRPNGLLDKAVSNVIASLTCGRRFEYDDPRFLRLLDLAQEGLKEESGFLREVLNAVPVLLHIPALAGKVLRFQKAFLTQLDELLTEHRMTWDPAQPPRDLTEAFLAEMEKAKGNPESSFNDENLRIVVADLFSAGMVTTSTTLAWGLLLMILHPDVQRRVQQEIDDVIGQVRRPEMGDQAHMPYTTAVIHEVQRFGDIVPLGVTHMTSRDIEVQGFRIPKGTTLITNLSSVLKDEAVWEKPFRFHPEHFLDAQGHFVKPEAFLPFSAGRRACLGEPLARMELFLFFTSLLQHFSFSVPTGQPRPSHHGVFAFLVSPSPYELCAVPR", "experiment": "Cytochrome P450 family 2 subfamily D member 6 (CYP2D6) small molecule antagonists: luciferase biochemical (cell-free) qHTS assay (AID 1645840; active means well fitted curve in the direction sought with a large enough effect in the repeat runs; an effect the other way counts as inactive or inconclusive; further: nearly all actives have a fitted effect of over 55% in size)", "in_short": "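P450-Glo CYP2D6 system: proluciferin substrate converted by enzyme to luciferin, read by luminescence proportional to activity. Enzyme-substrate mix with compound 10 min at room temperature, then NADPH regeneration 1 h before detection reagent.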"}, "[5]": {"target": "Cytochrome P450 2C9 (Homo sapiens) (UniProt P11712)", "sequence (P11712 whole entry, looked up)": "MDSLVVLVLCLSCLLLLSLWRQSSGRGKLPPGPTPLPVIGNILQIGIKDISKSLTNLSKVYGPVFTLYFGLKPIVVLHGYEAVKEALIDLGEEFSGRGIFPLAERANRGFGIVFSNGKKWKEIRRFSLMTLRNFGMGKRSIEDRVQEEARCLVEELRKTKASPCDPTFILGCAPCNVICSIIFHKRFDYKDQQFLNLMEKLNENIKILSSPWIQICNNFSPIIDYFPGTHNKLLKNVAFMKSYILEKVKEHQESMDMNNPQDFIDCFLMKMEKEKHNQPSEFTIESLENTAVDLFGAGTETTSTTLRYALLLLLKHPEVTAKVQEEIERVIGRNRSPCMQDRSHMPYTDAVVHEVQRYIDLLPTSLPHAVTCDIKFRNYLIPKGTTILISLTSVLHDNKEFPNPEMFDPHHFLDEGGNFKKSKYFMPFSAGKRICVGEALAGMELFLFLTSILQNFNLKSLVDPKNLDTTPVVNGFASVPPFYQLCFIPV", "experiment": "Cytochrome P450 family 2 subfamily C member 9 (CYP2C9) small molecule antagonists: luciferase biochemical (cell-free) qHTS assay (AID 1645842; active means well fitted curve in the direction sought with a large enough effect in the repeat runs; an effect the other way counts as inactive or inconclusive; further: nearly all actives have a fitted effect of over 55% in size)", "in_short": "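P450-Glo CYP2C9 system: proluciferin substrate with enzyme in mix containing 0.4% BSA, 10 min at room temperature, then NADPH regeneration solution added and incubated 1 h at 37C. Detection reagent stopped reaction; luminescence read after 20 min as RLU.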"}, "[6]": {"experiment": "Confirmatory qHTS to identify inhibitors of SARS-CoV-2 cell entry (AID 1645844); further: nearly all actives have a fitted effect of over 45% in size; further: potency means the concentration at half of the fitted maximal effect", "in_short": "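HEK293-ACE2, overnight seeding; cpd 1 h, 37C/5% CO2; + SARS-CoV-2-S MLV PP (Wuhan-Hu-1, ΔC19); 48 h; Bright-Glo luminescence. Data normalised to S PP and bald PP wells.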"}, "[7]": {"experiment": "Cytotoxicity counterscreen for inhibitors of SARS-CoV-2 cell entry (AID 1645845); further: nearly all actives have a fitted effect of over 50% in size", "conditions": "outcome: at 57.1 µM (top of the series) unless noted", "in_short": "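Counterscreen run in the same HEK293-ACE2 line as the pseudotyped-particle entry assay, without particles. Viability after 48 h at 37 C was read as ATP luminescence, scaled between cell-containing and cell-free wells.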"}, "[8]": {"experiment": "Primary qHTS to identify inhibitors of SARS-CoV-2 cell entry (AID 1645846); further: nearly all actives have a fitted effect of over 45% in size; further: potency means the concentration at half of the fitted maximal effect", "conditions": "SARS-CoV-2 pseudovirus cell entry assay, luminescence; activity change, negative = inhibition: at 57.1 µM (top of the series) unless noted", "in_short": "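HEK293-ACE2 (Expi293F, stable hACE2), 1500 cells/well, o/n 37C; cpd 23 nL pin, 1 h; MLV-PP w/ SARS-CoV-2-S (Wuhan-Hu-1, Δ19 C-term); 48 h 37C; Bright-Glo luminescence; normalized vs S-PP and bald PP.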"}, "[9]": {"experiment": "Primary qHTS for inhibitors of nuclear receptor binding SET domain protein 2 (NSD2) in an isogenic RCH-ACV NSD2 p.E1099K mutant (9B) (AID 1645876; active means well fitted curve in the direction sought with a large enough effect; an effect the other way counts as inactive or inconclusive; further: nearly all actives have a fitted effect of over 70% in size)"}, "[10]": {"experiment": "Primary qHTS for inhibitors of nuclear receptor binding SET domain protein 2 (NSD2) in an RCH-ACV wild type WT cells (2C) (AID 1645877; active means well fitted curve in the direction sought with a large enough effect; an effect the other way counts as inactive or inconclusive; further: nearly all actives have a fitted effect of over 70% in size)"}, "[11]": {"target": "Glutathione peroxidase 1 (Homo sapiens) (UniProt P07203)", "sequence (P07203 whole entry, looked up)": "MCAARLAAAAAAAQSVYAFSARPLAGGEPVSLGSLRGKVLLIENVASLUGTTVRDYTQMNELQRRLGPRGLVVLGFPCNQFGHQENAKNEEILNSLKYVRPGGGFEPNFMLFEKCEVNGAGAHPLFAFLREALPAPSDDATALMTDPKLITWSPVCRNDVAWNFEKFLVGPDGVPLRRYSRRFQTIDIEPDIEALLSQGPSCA", "experiment": "Primary qHTS Assay for Inhibitors of Recombinant Selenoprotein Glutathione Peroxidase 1 (GPX1) (AID 1845191; active means well fitted curve in the direction sought with a large enough effect; an effect the other way counts as inactive or inconclusive; further: nearly all actives have a fitted effect of over 65% in size)", "in_short": "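GR-coupled readout: NADPH consumption tracked by fluorescence, ex 340/em 450 nm, at t=0 and after 15 min at RT. Final mix 10 nM GPX1, 1 mM GSH, 0.5 mM CHP, 0.5 mM NADPH, 100 nM GR, 0.01% BSA, following 30 min enzyme–compound preincubation.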"}, "[12]": {"experiment": "qHTS drug screen for cell cycle checkpoint inhibitors in PARPi-resistant BRCA-mutant ovarian cancer cell lines. (AID 1963452)", "conditions": "PEO1/OlaR viability, CellTiter-Glo luminescence, 96 h, stronger effect = lower value", "in_short": "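PEO1, PEO4 and PEO1/OlaR ovarian cancer cells, 600 per well, exposed 96 h at 37C to a dilution series. Viability read by CellTiter-Glo luminescence, normalized to DMSO and empty wells; activity summarized as Z-AUC.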"}, "[13]": {"experiment": "VSVG counterscreen qHTS to identify inhibitors of SARS-CoV-2 cell entry (AID 1645847); further: potency means the concentration at half of the fitted maximal effect; nearly all actives have a fitted effect of over 65% in size", "in_short": "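Expi293F/hACE2 cells, overnight plating; cpd 1 h, 37C/5% CO2; + VSV-G PP (MLV pseudotyping), 48 h; supernatant removed, Bright-Glo luciferase read. Norm: VSV-G PP and bald PP wells.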"}},
  "note": "Records with an inconclusive call do not appear. Entries that show only a call come without a potency. The source made the active and inactive calls. Unless noted, the call rests on the fitted dose curve.",
  "data": [
    {"smiles": "CC(=O)Oc1ccc(Cl)c2cccnc12", "values": [
      {"measurement": "Potency", "setting": "[1]", "value": "inactive"},
      {"measurement": "Potency", "setting": "[2]", "value": "inactive"},
      {"measurement": "Potency", "setting": "[3]", "value": "inactive"},
      {"measurement": "Potency", "setting": "[4]", "value": "inactive"},
      {"measurement": "Potency", "setting": "[5]", "value": "inactive"}
    ]},
    {"smiles": "C=CCC1(CC(C)C)C(=O)NC(=O)NC1=O", "values": [
      {"measurement": "Potency", "setting": "[4]", "value": "inactive"},
      {"measurement": "Potency", "setting": "[5]", "value": "inactive"}
    ]},
    {"smiles": "C[C@H]1[C@H](O)[C@@H](C)/C=C/C=C/CC/C=C/C=C/C=C/C=C/[C@H](O[C@@H]2O[C@H](C)[C@@H](O)[C@H](N)[C@@H]2O)C[C@@H]2O[C@](O)(C[C@@H](O)[C@H](O)CC[C@@H](O)C[C@@H](O)C[C@@H](O)CC(=O)O[C@H]1C)C[C@H](O)[C@H]2C(=O)O", "values": [
      {"measurement": "Potency", "setting": "[6]", "value": "9610 nM (active)"},
      {"measurement": "Potency", "setting": "[7]", "value": "inactive"},
      {"measurement": "activity change, negative = inhibition", "setting": "[8]", "value": -39.7, "unit": "%"},
      {"measurement": "Potency", "setting": "[9]", "value": "inactive"},
      {"measurement": "Potency", "setting": "[10]", "value": "inactive"},
      {"measurement": "Potency", "setting": "[11]", "value": "inactive"},
      {"measurement": "Z-AUC", "setting": "[12]", "value": "1.03 (inactive)"},
      {"measurement": "Z-AUC", "setting": "[12]; measured here: PEO1 parental Z-AUC", "value": 0.678},
      {"measurement": "Z-AUC", "setting": "[12]; measured here: PEO4 Z-AUC", "value": 1.2}
    ]},
    {"smiles": "CN[C@H]1CN(c2ccc3c(=O)c(C(=O)O)cn(-c4nccs4)c3n2)C[C@@H]1OC", "values": [
      {"measurement": "Potency", "setting": "[6]", "value": "555 nM (active)"}
    ]},
    {"smiles": "CN(C)[C@@H]1C(=O)C(C(N)=O)C(=O)[C@@]2(O)C(=O)C3C(=O)c4c(O)ccc(Cl)c4[C@@](C)(O)C3C[C@@H]12", "note": "(stereo not given in full)", "values": [
      {"measurement": "Potency", "setting": "[4]", "value": "inactive"},
      {"measurement": "Potency", "setting": "[5]", "value": "inactive"}
    ]},
    {"smiles": "Cc1nnc(C[C@@H]2C=C(c3ccc(Cl)cc3)c3ccccc3-n3c(C)nnc32)o1", "values": [
      {"measurement": "Potency", "setting": "[6]", "value": "inactive"}
    ]},
    {"smiles": "Cc1c(-c2ccc(-c3ccccc3F)cc2)nc2ccc(F)cc2c1C(=O)O", "values": [
      {"measurement": "Potency", "setting": "[6]", "value": "108 nM (active)"},
      {"measurement": "Potency", "setting": "[7]", "value": "inactive"},
      {"measurement": "activity change, negative = inhibition", "setting": "[8]", "value": -89.2, "unit": "%"},
      {"measurement": "Potency", "setting": "[13]", "value": "136 nM (active)"}
    ]},
    {"smiles": "CCc1nc(C(N)=O)c(Nc2ccc(N3CCC(N4CCN(C)CC4)CC3)c(OC)c2)nc1NC1CCOCC1", "values": [
      {"measurement": "Potency", "setting": "[6]", "value": "3410 nM (active)"},
      {"measurement": "Potency", "setting": "[7]", "value": "inactive"},
      {"measurement": "Potency", "setting": "[8]", "value": "10000 nM (active)"}
    ]},
    {"smiles": "O=C(O)c1ccc(-c2c[nH]c3ncc(-c4ccccc4)cc23)cc1C1CCCC1", "values": [
      {"measurement": "Potency", "setting": "[6]", "value": "1360 nM (active)"},
      {"measurement": "Potency", "setting": "[7]", "value": "inactive"},
      {"measurement": "Potency", "setting": "[8]", "value": "2820 nM (active)"}
    ]}
  ]
}
